± gives the standard deviation.

The test system of the experiment is EfPiwi piRISC loaded with piRNA #1 (26 nt). In words: pre-steady-state target cleavage rate (min^-1); auxiliary factor: 500 nM Ephydatia muelleri Gtsf1; guide: piRNA #1 5'p-UGAGGUAGUAGGUUGUAUAGUAUCCA; MIWI and MILI are mouse PIWI proteins and EfPiwi is from a freshwater sponge; tags in brackets are library labels; higher = faster piRNA-guided slicing of the target. In a few lines: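 At 33 °C in HEPES–potassium acetate buffer, a transcribed, DNA-blocked target RNA library […] was exposed for 0–8 or 0–960 min to 1 nM active affinity-purified piRISC carrying a single synthetic guide, with or without 500 nM GTSF1 partner protein. Uncleaved targets were sequenced and normalised to depth and to weakly complementary targets. With three trials pooled and k3 capped at 0.0001 min^-1, a burst-and-steady-state fit produced the pre-steady-state cleavage rate.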
As to GGAGAGGAUAGUAUACAACCAACUACCUCA, the “pre-steady-state target cleavage rate” value is 0.00242 ± 0.0023.

With “GGAGACCAUACUAUACAACCUACAUGGAGA [g8:g23:cont:t1A]”, the “pre-steady-state target cleavage rate” value was 0.00382 ± 0.0038.

Turning to “GGAGACGAUACUAUACAACCUACUACCUCG [g2:g24:cont:t1G]”, the “pre-steady-state target cleavage rate” value was 0.115 ± 0.037.

Turning to GGAGACCUAACUAUACAACGAACUACCUCA, the “pre-steady-state target cleavage rate” value was under 0.0001.

Take GGAGACGAUACUAUACACACCUACUACCUCA: the “pre-steady-state target cleavage rate” value came out at 0.0061 ± 0.0026.

For the sequence “GGAGACGAUACUAUACAACCUACUAGGAGA [g6:g24:cont:t1A]”, the “pre-steady-state target cleavage rate” value worked out at 0.00317 ± 0.0021.

Consider GGAGUCGAUACUAUACAACGUACUACCUCA, for which the “pre-steady-state target cleavage rate” value amounted to 0.00501 ± 0.0019.

Turning to GGAGACCUUACUAUGCAACCUACUACCUCA, the “pre-steady-state target cleavage rate” value came to 0.0061 ± 0.0032.

On to GGAGACCAUACUAUACAACCUAGUACCUGA, for which the “pre-steady-state target cleavage rate” value came to 0.00278 ± 0.0021.

For the sequence GGAGACCUAUGAUAUCAACCUACUACCAUCA, the “pre-steady-state target cleavage rate” value was under 0.0001.

As for GGAGAGGAUACUAUUCAACCUAGUACCUCA, the “pre-steady-state target cleavage rate” value turned out to be 0.00256 ± 0.0017.

As to GGAGUCGAUACUAUACAAGCUACUACCUCA, the “pre-steady-state target cleavage rate” value amounted to 0.00581 ± 0.0024.

Take GGAGACGAUACUAUACAAUCUACUACCUCA: the “pre-steady-state target cleavage rate” value is 0.00912 ± 0.0039.

In the case of GGAGUGGAUACUAUACAACCUUCUACCUGA, the “pre-steady-state target cleavage rate” value was determined as 0.00359 ± 0.0018.

For GGAGUGGAUACUAUACAUACCUACUACCUCA, the “pre-steady-state target cleavage rate” value amounted to 0.0107 ± 0.0063.

As for GGAGUGGAUUCUAUACAACCUACUACCUCA, the “pre-steady-state target cleavage rate” value is 0.00893 ± 0.0047.

For GGAGUGGAUACUAUACAGACCUACUACCUCA, the “pre-steady-state target cleavage rate” value came to 0.0116 ± 0.0053.

With “GGAGACGAUACUAUACAACCUACUUGGAGA [g7:g24:cont:t1A]”, the “pre-steady-state target cleavage rate” value amounted to 0.00429 ± 0.0022.

GGAGACCUAACUAUACAACCACUACCUCA: the “pre-steady-state target cleavage rate” value is 0.00546 ± 0.0044.

Turning to GGAGACCAUACUAUACAAGCCUACUACCUCA, the “pre-steady-state target cleavage rate” value is 0.00453 ± 0.0032.

Take GGAGACCUAUGAAUAGAACCUACUAGCUCA: the “pre-steady-state target cleavage rate” value was under 0.0001.

For the sequence GGAGACCUAUGAUAUGUACCUACUACGCUCA, the “pre-steady-state target cleavage rate” value was under 0.0001.

As for GGAGACGAUACUAUACUACCAACUACCUCA, the “pre-steady-state target cleavage rate” value worked out at 0.0038 ± 0.0023.

Take GGAGACCUAACUAUACAACCUACUCCCUCA: the “pre-steady-state target cleavage rate” value stood at 0.00341 ± 0.0031.

GGAGACCUUACUAUUACAACCUACUACCUCA: the “pre-steady-state target cleavage rate” value was determined as 0.00484 ± 0.0035.

With GGAGACGAUACGAUACAACCUACUACCUCA, the “pre-steady-state target cleavage rate” value was 0.049 ± 0.019.

For GGAGACCUAUGAUAUGUUCCUACUACUCUCA, the “pre-steady-state target cleavage rate” value is under 0.0001.

Regarding GGAGACGAUACUUUACAACCUACUUCCUCA, the “pre-steady-state target cleavage rate” value came out at 0.00221 ± 0.002.

GGAGACGAUAUCUAUACAACCUACUACCUCA: the “pre-steady-state target cleavage rate” value is 0.00603 ± 0.0041.

Consider GGAGAGGAUACUAUACAACUCUACUACCUCA, for which the “pre-steady-state target cleavage rate” value worked out at 0.00443 ± 0.0043.

On to GGAGUGGAUACAUUACAACCUACUACCUCA, for which the “pre-steady-state target cleavage rate” value worked out at 0.00715 ± 0.0034.

As for GGAGUGGAUACUAUACAAGCUACAACCUCA, the “pre-steady-state target cleavage rate” value is 0.00371 ± 0.0018.

For GGAGAGGAUACUAUACAACGUUCUACCUCA, the “pre-steady-state target cleavage rate” value was found to be 0.00409 ± 0.0022.

Regarding GGAGUGGAUACUAUACAACCUUGUACCUCA, the “pre-steady-state target cleavage rate” value is 0.00568 ± 0.0024.

Consider GGAGACCAUACUAUACAAUCCUACUACCUCA, for which the “pre-steady-state target cleavage rate” value was found to be 0.00501 ± 0.0032.

On to “GGAGAGGAUACUAUACAACCUACUUGGAGA [g7:g25:cont:t1A]”, for which the “pre-steady-state target cleavage rate” value came out at 0.00281 ± 0.0022.

For GGAGUGGAUACUAUACAACCUUCUUCCUCA, the “pre-steady-state target cleavage rate” value came to 0.00355 ± 0.0026.

GGAGAGGAUACUAUACAAGCCUACUACCUCA: the “pre-steady-state target cleavage rate” value was 0.00835 ± 0.005.

On to GGAGACCAUACUAUACAACCUGACUACCUCA, for which the “pre-steady-state target cleavage rate” value was determined as 0.00545 ± 0.0032.
